Test results taken from publication PMC5540273 (PLoS ONE, 2017).

Assays:
Conditions in all cases: concentration: 1 μM, replicates: in singlicate; n = 1
[1] = system: PLK2
[2] = system: PLK3
[3] = system: PLK4
[4] = system: PRKCD
[5] = system: PRKCE
[6] = system: PRKCH
[7] = system: PRKCI
[8] = system: PRKCQ
[9] = system: PRKD1
[10] = system: PRKD2
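Further: KINOMEscan kinase panel screen.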

Row | SMILES | %Inh [1] | %Inh [2] | %Inh [3] | %Inh [4] | %Inh [5] | %Inh [6] | %Inh [7] | %Inh [8] | %Inh [9] | %Inh [10]
1 | O=C(Nc1ccccc1F)NC1CCN(c2ccnc(Nc3ccc(F)cc3)n2)CC1 [GSK1379800] | 0% | 0% | 0% | 0% | 2% | 0% | 18% | 0% | 0% | 2%
2 | Cl.Cl.NCC(NCc1ccc(-c2ccnc3[nH]ccc23)s1)c1ccccc1 (stereo not shown) [GSK1321565] | 5% | 0% | 49% | 91.1% | 84% | 85% | 0% | 55% | 0% | 21%
3 | COc1ccc(Nc2nccc(NCCNC(=O)c3cc4ccccc4s3)n2)cc1 [GSK1379896] | 0% | 0% | 0% | 0% | 2% | 0% | 25% | 9% | 0% | 0%
4 | Nc1ncc(-c2ccc3nccc(-c4ccncc4)c3c2)cc1S(=O)(=O)N1CCOCC1 [GSK1627798] | 0% | 0% | 0% | 0% | 9% | 18% | 9% | 0% | 0% | 3%
5 | CCn1c(-c2nonc2N)nc2c(C#CC(C)(C)O)nc(OC[C@H](N)c3ccccc3)cc21 [GSK943949] | 0% | 0% | 19% | 96.2% | 75% | 97.9% | 20% | 82% | 7% | 17%
6 | COC(=O)Nc1nc2cc(Oc3ccc(NC(=O)Nc4cc(C(F)(F)F)ccc4F)cn3)ccc2[nH]1.Cl.Cl [GW681170] | 0% | 0% | 55% | 0% | 12% | 14% | 26% | 0% | 0% | 9%
7 | COC(=O)Nc1nc2ccc(Oc3ccc(NC(=O)Nc4cc(C(F)(F)F)ccc4F)cc3)cc2n1C.Cl [GW692089] | 0% | 30% | 0% | 0% | 20% | 0% | 4% | 0% | 0% | 10%
8 | COc1cc2c(cc1OCCN1CCNCC1)ncc1c3ccc(C#N)cc3[nH]c21 | 22% | 20% | 32% | 0% | 19% | 0% | 24% | 0% | 0% | 0%
9 | C[C@@H]1CC[C@@H](C(=O)Nc2ccccc2)CN1c1cc(-c2ccc3c(N)n[nH]c3c2)nc(N)n1 [GSK2286062] | 0% | 0% | 0% | 9% | 6% | 14% | 15% | 0% | 0% | 23%
10 | CC(C)c1nc(-c2cccc(NS(=O)(=O)c3c(F)cccc3F)c2F)c(-c2ccnc(Nc3ccc(N4CCOCC4)nc3)n2)s1 [GSK2008607] | 0% | 4% | 100% | 0% | 0% | 22% | 36% | 18% | 93.8% | 99.2%
11 | Cn1cc(-c2ccc3c(c2)CCN3C(=O)Cc2cccc(F)c2)c2c(N)ncnc21 [GSK2603358] | 0% | 6% | 0% | 0% | 14% | 24% | 30% | 0% | 0% | 0%
12 | Clc1ccc(-c2nn3ncccc3c2-c2ccnc(Nc3ccc4c(c3)OCCO4)n2)cc1 [GW829116] | 0% | 7% | 2% | 0% | 1% | 0% | 0% | 22% | 0% | 1%
13 | COc1ccc(CNC(=O)NC2CCN(c3ccnc(Nc4ccc(F)cc4)n3)CC2)cc1 [GSK1379788] | 0% | 0% | 0% | 0% | 0% | 0% | 0% | 0% | 5% | 6%
14 | Cl.c1ccc(-c2ccc3c(Nc4ccc5[nH]ccc5c4)ccnc3c2)nc1 [GW440138] | 0% | 0% | 9% | 0% | 11% | 12% | 0% | 0% | 1% | 2%
15 | CC(=O)N1CCN(c2ccc(Nc3nccc(-c4sc(C(C)C)nc4-c4cccc(NS(=O)(=O)c5cccc(Cl)c5)c4)n3)cn2)CC1 [GSK1660437] | 5% | 0% | 99.8% | 1% | 0% | 19% | 13% | 13% | 89% | 95.3%
16 | Fc1ccc(-c2ncn(C3CCNCC3)c2-c2ccnc(Oc3ccc(-c4ccccc4)cc3)n2)cc1 [SB-245391] | 28% | 17% | 27% | 32% | 40% | 0% | 54% | 0% | 0% | 0%
